The list is not random: actives were taken first. Their share in the collection is about 19%.
IL-1B inflam inh – blocks inflammasome-driven IL-1 beta release; AID 743279; activity change, % at 57.5 µM; THP-1 LPS/ATP IL-1B secretion, AlphaLISA, 16 h; stronger effect = lower value; hit rate 4.7% among 360,000; in the data active = activity change below about -50%; inconclusive = mostly about -30% to -49%
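Secreted IL-1B measured by AlphaLISA bead assay after 16 h compound exposure of THP-1 cells; compounds (final up to 57.5 uM) added 1 h before LPS (250 ng/mL) and ATP (1.25 mM) stimulation; lower signal means less secretion.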
TDP1 cell CPT – growth inhibition of DT40 Tdp1-/-;hTDP1 cells with camptothecin (screen for TDP1 inhibitors); hit rate 12% among 420,000; chicken DT40 Tdp1-/-;hTDP1 cells + 20 nM CPT, ATP luminescence, 48 h; Potency, µM (series often up to 46.2 µM), inactives show at the highest dose activity change, negative = growth inhibition, actives largely listed as inhibitors; note: potency is the fitted concentration of half-maximal effect; nearly all actives have a fitted effect of over 55% in size
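Chicken DT40 Tdp1-/- cells complemented with human TDP1, 400 cells/well, exposed to compounds plus 20 nM camptothecin for at least 48 h at 37 C; viability read as ATP content by CellTiter-Glo luminescence.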
HT1080-NT tox – kills 2HG-producing HT-1080-NT fibrosarcoma cells; HT-1080-NT fibrosarcoma viability, CellTiter-Glo ATP luminescence, 48 h; Potency, µM (titrated, usually from 46.1 µM), inactives show at the highest dose activity, negative = less viability, hits mostly cytotoxic; hit rate 1.6% among 360,000;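 note: NT is the 2HG producing partner of a matched IDH1 knockdown line; potency is the fitted concentration of half-maximal effect; 0% = DMSO-treated cells and -100% = media-only wells without cells; nearly all actives have a fitted effect of over 55% in size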
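Luminescent CellTiter-Glo readout after 48 hours of compound exposure at 37 degrees C defined viability of HT-1080-NT cells. Activity was normalized to DMSO wells and cell-free media wells; concentration-response curves were fitted and assigned curve classes.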
HT1080 IDH1KD tx – toxicity to HT-1080 IDH1 knockdown cells (counter line); HT-1080 IDH1 knockdown viability, ATP luminescence, 48 h; Potency, µM (doses to about 46.1 µM), for the others: top-dose activity, negative = toxicity, hits mostly cytotoxic; hit rate 2% among 360,000; AID 686971;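 note: potency is the fitted concentration of half-maximal effect; 0% = DMSO wells and -100% = cell-free medium wells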
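IDH1KD HT-1080 cells, 750/well, RPMI + 5% FBS; compound pinned after 2 h settling; 48 h, 37 °C; CellTiter-Glo luminescence; % activity normalised to DMSO and no-cell wells; curves fitted, classed by r2 and efficacy.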
DT40 TDP1 no CPT – qHTS for Inhibitors of human tyrosyl-DNA phosphodiesterase 1 (TDP1): qHTS in cells in absence of CPT | hit rate 15% among 420,000 | DT40 Tdp1-/- hTDP1 cells, no CPT, ATP luminescence, 48 h | Potency, µM (series often up to 46.2 µM), inactives show at the highest dose activity change, negative = growth inhibition, hits mostly inhibitors; note: potency is the fitted concentration of half-maximal effect; nearly all actives have a fitted effect of over 55% in size
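Stably hTDP1-transfected Tdp1-null chicken DT40 cells were treated with library compounds minus camptothecin and grown for at least 48 hr at 37 °C, after which cellular ATP was quantified by luminescence.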
The depositor's hits bear a star; [ ] = another dose, or the depositor's remark. Unless noted, calls come from the whole dose curve; as a rule, active = well fitted curve in the direction sought with a large enough effect; inconclusive = small, poorly fitted or top-dose-only effect, or another doubt; inactive = no such curve, though single readings can be large; an effect the other way counts as inactive or inconclusive. Unless noted, % is set by controls: 0 for no effect and ±100 for the full control effect.

COc1ccc(NC(=O)Nc2cc(C)ccc2OC)cc1 was read as IL-1B inflam inh -16, TDP1 cell CPT -17%, HT1080-NT tox 10%, HT1080 IDH1KD tx 0% and DT40 TDP1 no CPT -17%.
CCO[C@@H]1OC(C(=O)N2CCCCCCC2)=C[C@H](C2CCCCC2)[C@H]1CCCO was read as IL-1B inflam inh -26, TDP1 cell CPT 13µM*, HT1080-NT tox 6%, HT1080 IDH1KD tx -7% and DT40 TDP1 no CPT inconclusive.
`O=c1cc(N2CCN(c3ccc(F)cc3)CC2)[nH]c(=O)n1Cc1ccc(F)cc1` gave IL-1B inflam inh 12, TDP1 cell CPT 9.2µM*, HT1080-NT tox -5%, HT1080 IDH1KD tx -19% and DT40 TDP1 no CPT 8.2µM*.
Screening COc1ccccc1NC(=O)CN(c1ccccc1C)S(C)(=O)=O returned IL-1B inflam inh 10, TDP1 cell CPT 3%, HT1080-NT tox 0%, HT1080 IDH1KD tx -1% and DT40 TDP1 no CPT -4%.
`COc1cc(OC)cc(C(=O)Nc2ccc(NC(=O)c3ccco3)c(C)c2)c1` gave IL-1B inflam inh -21, TDP1 cell CPT inconclusive, HT1080-NT tox inconclusive, HT1080 IDH1KD tx 23µM* and DT40 TDP1 no CPT inconclusive.
Screening COc1cccc(Cn2c(C(C)n3c(C)nc4ccccc43)nc3ccccc32)c1 (stereo unspecified) returned IL-1B inflam inh 21, TDP1 cell CPT inconclusive, HT1080-NT tox inconclusive, HT1080 IDH1KD tx inconclusive and DT40 TDP1 no CPT 12µM*.
Screening CC(=O)Nc1ccc(C(=O)OCC(=O)NCc2ccccc2)cc1 returned IL-1B inflam inh 33, TDP1 cell CPT inconclusive, HT1080-NT tox inconclusive, HT1080 IDH1KD tx 26µM* and DT40 TDP1 no CPT 21µM*.
Screening C=CCc1cc(C(=O)N2CCCCC2)ccc1O returned IL-1B inflam inh -2, TDP1 cell CPT inconclusive, HT1080-NT tox 0%, HT1080 IDH1KD tx -2% and DT40 TDP1 no CPT inconclusive.
Screening Cn1nnc2c(NCc3c(F)cccc3F)ncnc21 returned TDP1 cell CPT 4% and DT40 TDP1 no CPT -24%.
`O=C(CCl)Nc1cccc(S(=O)(=O)NC2=NCCCCC2)c1` gave IL-1B inflam inh -99*, TDP1 cell CPT 3.7µM*, HT1080-NT tox 3.7µM*, HT1080 IDH1KD tx inconclusive and DT40 TDP1 no CPT 5.2µM*.
CCOC(=O)c1ccc(NC(=O)c2cccc(S(=O)(=O)N3c4ccccc4CC3C)c2)s1 (stereo unspecified) was read as IL-1B inflam inh 18, TDP1 cell CPT 16µM*, HT1080-NT tox inconclusive, HT1080 IDH1KD tx inconclusive and DT40 TDP1 no CPT 6.5µM*.
CS(=O)(=O)c1ncc(Cl)c(C(=O)Nc2ccc3ccccc3c2)n1 was read as IL-1B inflam inh -99*, TDP1 cell CPT 1µM*, HT1080-NT tox 9.2µM*, HT1080 IDH1KD tx 2.9µM* and DT40 TDP1 no CPT 0.65µM*.
Screening O=Cc1c[nH]c2cccc(OCc3ccccc3)c12 returned IL-1B inflam inh -79*, TDP1 cell CPT inconclusive, HT1080-NT tox -4%, HT1080 IDH1KD tx -21% and DT40 TDP1 no CPT 23µM*.
Screening O=C(COC(=O)Cc1ccc(S(=O)(=O)N2CCOCC2)s1)Nc1ccc(F)cc1F returned IL-1B inflam inh -2, TDP1 cell CPT -16%, HT1080-NT tox 1%, HT1080 IDH1KD tx 5% and DT40 TDP1 no CPT -4%.
For Cc1ccc(S(=O)(=O)N(CC(=O)NCc2ccco2)Cc2ccc(F)cc2)cc1 the results were IL-1B inflam inh -10, TDP1 cell CPT -15%, HT1080-NT tox 13%, HT1080 IDH1KD tx 2% and DT40 TDP1 no CPT -19%.
CCC(COC)NC(=O)c1cnn(-c2ncc3c(n2)-c2ccccc2CCC3)c1C (stereo unspecified) was read as TDP1 cell CPT -24% and DT40 TDP1 no CPT -26%.
For CCCCNC(=O)c1nc(C2CCN(S(=O)(=O)c3ccc(OC(F)(F)F)cc3)CC2)oc1-c1ccccc1 the results were IL-1B inflam inh -8, TDP1 cell CPT 7.3µM*, HT1080-NT tox -11%, HT1080 IDH1KD tx -15% and DT40 TDP1 no CPT 6.5µM*.
Cn1ccnc1SCC(=O)Nc1cc(F)ccc1F was read as IL-1B inflam inh -7, TDP1 cell CPT -3%, HT1080-NT tox inconclusive, HT1080 IDH1KD tx 16% and DT40 TDP1 no CPT 4%.
`CC(NC(=O)c1cccc(S(=O)(=O)N2CCN(C)CC2)c1)C1CC2CCC1C2` (stereo unspecified) gave IL-1B inflam inh -7, TDP1 cell CPT -13%, HT1080-NT tox -9%, HT1080 IDH1KD tx -3% and DT40 TDP1 no CPT inconclusive.
CC(=O)Nc1cc([N+](=O)[O-])cc(NC(C)=O)c1NC(C)=O was read as TDP1 cell CPT 7.1µM* and DT40 TDP1 no CPT inconclusive.
Screening COc1ccc(NS(=O)(=O)c2cccc(C(=O)N3CCN(C(=O)c4ccco4)CC3)c2)cc1 returned IL-1B inflam inh 41, TDP1 cell CPT 9.2µM*, HT1080-NT tox -2%, HT1080 IDH1KD tx -1% and DT40 TDP1 no CPT -27%.
Screening CCOC(=O)C1=CCC2c3c(c4ccccc4n3C)C(=O)C1N2C(=O)OC(C)(C)C (stereo unspecified) returned IL-1B inflam inh -25, TDP1 cell CPT inconclusive, HT1080-NT tox -14%, HT1080 IDH1KD tx -2% and DT40 TDP1 no CPT inconclusive.
Screening COc1ccc(CC(=O)Nc2cccc(-c3ccc4nncn4n3)c2)cc1OC returned IL-1B inflam inh 30, TDP1 cell CPT inconclusive, HT1080-NT tox -7%, HT1080 IDH1KD tx inconclusive and DT40 TDP1 no CPT 15µM*.
`O=C(Nc1ccccc1)NC1CCN(Cc2ccccc2)CC1` gave IL-1B inflam inh -28, TDP1 cell CPT -13%, HT1080-NT tox -3%, HT1080 IDH1KD tx -1% and DT40 TDP1 no CPT -1%.
For CC(/C=C/c1cccc([N+](=O)[O-])c1)=N\NC(=O)c1ccncc1 the results were IL-1B inflam inh -1, TDP1 cell CPT inconclusive, HT1080-NT tox 2%, HT1080 IDH1KD tx 0% and DT40 TDP1 no CPT 23µM*.
O=C(N/C(=C\c1ccc(Br)cc1)C(=O)N1CCCC1)c1ccccc1F was read as IL-1B inflam inh -5, TDP1 cell CPT -1%, HT1080-NT tox -1%, HT1080 IDH1KD tx 1% and DT40 TDP1 no CPT -4%.
`CC(=O)N1/C(=C/c2ccc(N(C)C)cc2)C(=O)c2ccccc21` gave IL-1B inflam inh -95*, TDP1 cell CPT 0.52µM*, HT1080-NT tox 3.3µM*, HT1080 IDH1KD tx inconclusive and DT40 TDP1 no CPT 0.46µM*.
